# Laboratory results: the supplement of paper PMC8728848
# This excerpt belongs to a sample that is enriched for the strongest signals.
# B1: Epa1to9 (Candida glabrata) (protein)
# chain: MGSSHHHHHHSSGLVPRGSHMTSSNDISLASKDPTTFPLGCSPDITTPKKGLSMELYSYDFRKKGSYPCWDAAYLDPNYPRTGYKSHRLLAKVDGVTGNINFYYHATKGCTPQLGHLPASYNYPKPLTMTNFTMLLYGYFRPKVTGFHTFTISADDLLFVNFGAGNAFDCCRRDSSADHFGNYQAYAIWGSKTAKDELTVHLDAGVYYPIRLFYNNRDYHGALSFTFKTESNENTVSDFSEYFFSLDDTEEGCPGLISYD
# Legend:
# Test in all cases: glycan array binding signal (z-score within array); higher = stronger binding
# Settings in all cases: glycan notation: IUPAC condensed, linker removed
# Gal6S(b1-4)Glc = target: Gal6S(b1-4)Glc
# Method in brief: (§1)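 Negative Z-scores can be read as non-binding. The Z-score is calculated within each array and then averaged across arrays of one protein sequence at different concentrations or buffers and across linkers. Arrays, 3228 in all, were curated from the Consortium for Functional Glycomics database and kept only where the protein sequence was available.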
# Gal6S(b1-4)Glc6S = target: Gal6S(b1-4)Glc6S
# Method in brief: as §1
# Gal6S(b1-4)GlcNAc = target: Gal6S(b1-4)GlcNAc
# Method in brief: as §1
# Gal6S(b1-4)GlcNAc6S = target: Gal6S(b1-4)GlcNAc6S
# Method in brief: as §1
# GalNAc3S(b1-4)GlcNAc3S = target: GalNAc3S(b1-4)GlcNAc3S
# Method in brief: as §1
# GalNAc4S6S(b1-4)GlcNAc = target: GalNAc4S6S(b1-4)GlcNAc
# Method in brief: as §1
# Glc(b1-6)Glc = target: Glc(b1-6)Glc
# Method in brief: as §1
# GlcA(b1-3)Gal = target: GlcA(b1-3)Gal
# Method in brief: as §1
# GlcA(b1-3)GlcNAc = target: GlcA(b1-3)GlcNAc
# Method in brief: as §1
# [1] = target: GlcA3S(b1-3)Gal(b1-4)GlcNAc(b1-3)Gal(b1-4)Glc
# Method in brief: as §1
# [2] = target: GlcNAc(b1-2)Man(a1-3)[GlcNAc(b1-4)][GlcNAc(b1-2)Man(a1-6)]Man(b1-4)GlcNAc(b1-4)[Fuc(a1-6)]GlcNAc
# Method in brief: as §1
# [3] = target: GlcNAc(b1-2)[GlcNAc(b1-4)]Man(a1-3)[GlcNAc(b1-2)Man(a1-6)]Man(b1-4)GlcNAc(b1-4)GlcNAc
# Method in brief: as §1
# [4] = target: GlcNAc(b1-2)[GlcNAc(b1-6)]Man(a1-6)[GlcNAc(b1-2)Man(a1-3)]Man(b1-4)GlcNAc(b1-4)GlcNAc
# Method in brief: as §1
# GlcNAc(b1-3)GalNAc = target: GlcNAc(b1-3)GalNAc
# Method in brief: as §1
# Kdn(a2-3)Gal(b1-3)GalNAc = target: Kdn(a2-3)Gal(b1-3)GalNAc
# Method in brief: as §1
# Man(a1-3)[Man(a1-6)]Man = target: Man(a1-3)[Man(a1-6)]Man
# Method in brief: as §1
# [5] = target: Man(a1-3)[Man(a1-6)]Man(b1-4)GlcNAc(b1-4)[Fuc(a1-6)]GlcNAc
# Method in brief: as §1
# [6] = target: Neu5Ac(a2-3)Gal(b1-3)GlcNAc(b1-2)Man
# Method in brief: as §1
# [7] = target: Neu5Ac(a2-3)Gal(b1-4)GlcNAc(b1-2)Man(a1-3)[Neu5Ac(a2-6)Gal(b1-4)GlcNAc(b1-2)Man(a1-6)]Man(b1-4)GlcNAc(b1-4)GlcNAc
# Method in brief: as §1
# [8] = target: Neu5Ac(a2-3)Gal(b1-4)[Fuc(a1-3)]GlcNAc6S
# Method in brief: as §1
# [9] = target: Neu5Ac(a2-6)Gal(b1-4)GlcNAc(b1-2)Man(a1-3)[Gal(b1-4)GlcNAc(b1-2)Man(a1-6)]Man(b1-4)GlcNAc(b1-4)GlcNAc
# Method in brief: as §1
# [10] = target: Neu5Ac(a2-6)Gal(b1-4)GlcNAc(b1-3)Gal(b1-4)GlcNAc(b1-3)Gal(b1-4)GlcNAc(b1-2)Man(a1-3)[Neu5Ac(a2-6)Gal(b1-4)GlcNAc(b1-3)Gal(b1-4)GlcNAc(b1-3)Gal(b1-4)GlcNAc(b1-2)Man(a1-6)]GalNAc
# Method in brief: as §1
# Neu5Ac(a2-6)GalNAc = target: Neu5Ac(a2-6)GalNAc
# Method in brief: as §1
# Neu5Ac(b2-6)GalNAc = target: Neu5Ac(b2-6)GalNAc
# Method in brief: as §1
# [11] = target: Neu5Gc(a2-8)Neu5Ac(a2-3)Gal(b1-4)GlcNAc
# Method in brief: as §1
binder,measurement,setting,value
B1,glycan array binding signal (z-score),Gal6S(b1-4)Glc,5.05
same,glycan array binding signal (z-score),Gal6S(b1-4)Glc6S,7.26
same,glycan array binding signal (z-score),Gal6S(b1-4)GlcNAc,4.98
same,glycan array binding signal (z-score),Gal6S(b1-4)GlcNAc6S,10.6
same,glycan array binding signal (z-score),GalNAc3S(b1-4)GlcNAc3S,-0.353
same,glycan array binding signal (z-score),GalNAc4S6S(b1-4)GlcNAc,-0.346
same,glycan array binding signal (z-score),Glc(b1-6)Glc,-0.333
same,glycan array binding signal (z-score),GlcA(b1-3)Gal,-0.315
same,glycan array binding signal (z-score),GlcA(b1-3)GlcNAc,-0.346
same,glycan array binding signal (z-score),[1],-0.35
same,glycan array binding signal (z-score),[2],-0.354
same,glycan array binding signal (z-score),[3],-0.295
same,glycan array binding signal (z-score),[4],-0.344
same,glycan array binding signal (z-score),GlcNAc(b1-3)GalNAc,-0.352
same,glycan array binding signal (z-score),Kdn(a2-3)Gal(b1-3)GalNAc,-0.38
same,glycan array binding signal (z-score),Man(a1-3)[Man(a1-6)]Man,-0.287
same,glycan array binding signal (z-score),[5],-0.339
same,glycan array binding signal (z-score),[6],-0.33
same,glycan array binding signal (z-score),[7],-0.322
same,glycan array binding signal (z-score),[8],-0.36
same,glycan array binding signal (z-score),[9],-0.246
same,glycan array binding signal (z-score),[10],-0.309
same,glycan array binding signal (z-score),Neu5Ac(a2-6)GalNAc,-0.343
same,glycan array binding signal (z-score),Neu5Ac(b2-6)GalNAc,-0.346
same,glycan array binding signal (z-score),[11],-0.338
